Values joined by “and” are separate entries in the source; they are usually repeats but may differ in a detail not shown here. Equal values may be shown once. Inconclusive results are not listed. The source holds several records for some structures; these can differ, active in one and inactive in another. Active and inactive are the calls of the source. Unless noted, calls come from the whole dose curve; as a rule, active = well fitted curve in the direction sought with a large enough effect; inconclusive = small, poorly fitted or top-dose-only effect, or another doubt; inactive = no such curve, though single readings can be large; an effect the other way counts as inactive or inconclusive.
Key:
[1] = NS1 protein of Zika virus - qHTS assay to identify small molecule inhibitors in human HEK 293 cells (AID 1347053); conditions: HEK293 ZIKV MR766 infection, NS1 TR-FRET, 24 h; series mostly up to 46.1 µM; note: nearly all actives have a fitted effect of over 55% in size; note: potency is the fitted concentration of half-maximal effect
Summary of the method: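 Readout was TR-FRET using paired anti-NS1 antibodies after 24 h infection of HEK 293 cells with ZIKV MR766 (MOI = 0.5). Compound preceded virus by 1 h; reduced signal reflects lower NS1 expression.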

[2] = qHTS of pediatric cancer cell lines to identify multiple opportunities for drug repurposing: Primary screen for TC32 cells (AID 1347089); conditions: TC32 Ewing sarcoma viability, CellTiter-Glo luminescence, 48 h; series mostly up to 45.8 µM; note: nearly all actives have a fitted effect of over 60% in size; note: potency is the fitted concentration of half-maximal effect
Summary of the method: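 Luminescent CellTiter-Glo read-out of metabolically active TC32 cells after 48 h compound exposure. Primary: MIPE 11-point, 0.78 nM–46 µM; NPC 8-point, 0.59 nM–46 µM. Confirmatory: 11-point dilutions.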

[3] = qHTS of pediatric cancer cell lines to identify multiple opportunities for drug repurposing: Primary screen for DAOY cells (AID 1347090); conditions: DAOY medulloblastoma viability, CellTiter-Glo luminescence, 48 h; series mostly up to 46 µM; note: nearly all actives have a fitted effect of over 55% in size; note: potency is the fitted concentration of half-maximal effect
Summary of the method: (§1)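 Viability measured as metabolically active cells via CellTiter-Glo luminescence following 48 hours of compound exposure, 11-point dilutions in confirmatory testing. 500-1,000 cells/well plated 5 hours before dosing; controls were DMSO and 2.3 µM bortezomib.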

[4] = qHTS of pediatric cancer cell lines to identify multiple opportunities for drug repurposing: Primary screen for SJ-GBM2 cells (AID 1347091); conditions: SJ-GBM2 viability, CellTiter-Glo luminescence, 48 h; series mostly up to 46 µM; note: potency is the fitted concentration of half-maximal effect
Summary of the method: as §1

[5] = target: Atrial natriuretic peptide receptor 1 (Homo sapiens) (UniProt P16066); assay: Natriuretic polypeptide receptor (hNpr1) antagonism - Pilot screen (AID 1347049; calls by dose curve;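 note: agonist-evoked cGMP luminescence read 20 min after hNppA addition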; note: potency is the fitted concentration of half-maximal effect); conditions: hNpr1 cells, antagonist mode cGMP read-out; series mostly up to 57.5 µM
Chain of Atrial natriuretic peptide receptor 1 (Homo sapiens) (P16066 whole entry, looked up): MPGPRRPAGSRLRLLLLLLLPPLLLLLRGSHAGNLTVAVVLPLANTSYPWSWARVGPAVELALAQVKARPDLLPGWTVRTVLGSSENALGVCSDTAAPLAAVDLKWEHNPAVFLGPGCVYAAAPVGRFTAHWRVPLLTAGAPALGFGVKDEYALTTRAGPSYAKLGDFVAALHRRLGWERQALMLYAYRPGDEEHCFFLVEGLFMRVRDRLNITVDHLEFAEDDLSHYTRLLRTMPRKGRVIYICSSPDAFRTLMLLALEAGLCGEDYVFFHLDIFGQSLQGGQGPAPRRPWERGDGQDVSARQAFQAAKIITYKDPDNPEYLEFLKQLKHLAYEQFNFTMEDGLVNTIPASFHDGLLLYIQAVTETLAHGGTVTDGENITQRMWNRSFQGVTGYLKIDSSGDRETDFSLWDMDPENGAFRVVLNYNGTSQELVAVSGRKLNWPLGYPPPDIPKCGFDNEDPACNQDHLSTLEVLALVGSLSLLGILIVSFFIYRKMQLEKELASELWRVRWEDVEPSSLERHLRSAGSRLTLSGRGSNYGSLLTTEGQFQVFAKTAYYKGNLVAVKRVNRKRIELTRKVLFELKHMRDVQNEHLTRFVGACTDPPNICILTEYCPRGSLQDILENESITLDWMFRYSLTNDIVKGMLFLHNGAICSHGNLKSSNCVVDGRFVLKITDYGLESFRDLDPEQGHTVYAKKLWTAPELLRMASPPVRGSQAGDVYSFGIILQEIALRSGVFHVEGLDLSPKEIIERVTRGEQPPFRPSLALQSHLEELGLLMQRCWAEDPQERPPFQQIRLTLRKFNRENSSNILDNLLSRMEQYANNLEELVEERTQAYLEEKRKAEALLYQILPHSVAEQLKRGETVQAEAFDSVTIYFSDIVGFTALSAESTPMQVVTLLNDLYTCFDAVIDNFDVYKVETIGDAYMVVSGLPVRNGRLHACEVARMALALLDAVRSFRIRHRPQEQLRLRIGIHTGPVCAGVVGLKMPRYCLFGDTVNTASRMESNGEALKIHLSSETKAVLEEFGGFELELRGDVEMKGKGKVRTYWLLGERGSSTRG
Summary of the method: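 cGMP-sensor HEK293/hNpr1 cells, 1500/well, plated overnight at 37C. 2% GloSensor reagent, 2 h RT. Compound (23 nL pin transfer) 30 min RT, baseline luminescence pre-read. 0.1 nM hNppA, 20 min RT, post-read.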

[6] = target: Atrial natriuretic peptide receptor 2 (Homo sapiens) (UniProt P20594); assay: Natriuretic polypeptide receptor (hNpr2) antagonism - Pilot subtype selectivity assay (AID 1347050; calls by dose curve; note: potency is the fitted concentration of half-maximal effect); conditions: NPR2-expressing cells, cGMP antagonist-mode read-out; series mostly up to 38.3 µM
Chain of Atrial natriuretic peptide receptor 2 (Homo sapiens) (P20594 whole entry, looked up): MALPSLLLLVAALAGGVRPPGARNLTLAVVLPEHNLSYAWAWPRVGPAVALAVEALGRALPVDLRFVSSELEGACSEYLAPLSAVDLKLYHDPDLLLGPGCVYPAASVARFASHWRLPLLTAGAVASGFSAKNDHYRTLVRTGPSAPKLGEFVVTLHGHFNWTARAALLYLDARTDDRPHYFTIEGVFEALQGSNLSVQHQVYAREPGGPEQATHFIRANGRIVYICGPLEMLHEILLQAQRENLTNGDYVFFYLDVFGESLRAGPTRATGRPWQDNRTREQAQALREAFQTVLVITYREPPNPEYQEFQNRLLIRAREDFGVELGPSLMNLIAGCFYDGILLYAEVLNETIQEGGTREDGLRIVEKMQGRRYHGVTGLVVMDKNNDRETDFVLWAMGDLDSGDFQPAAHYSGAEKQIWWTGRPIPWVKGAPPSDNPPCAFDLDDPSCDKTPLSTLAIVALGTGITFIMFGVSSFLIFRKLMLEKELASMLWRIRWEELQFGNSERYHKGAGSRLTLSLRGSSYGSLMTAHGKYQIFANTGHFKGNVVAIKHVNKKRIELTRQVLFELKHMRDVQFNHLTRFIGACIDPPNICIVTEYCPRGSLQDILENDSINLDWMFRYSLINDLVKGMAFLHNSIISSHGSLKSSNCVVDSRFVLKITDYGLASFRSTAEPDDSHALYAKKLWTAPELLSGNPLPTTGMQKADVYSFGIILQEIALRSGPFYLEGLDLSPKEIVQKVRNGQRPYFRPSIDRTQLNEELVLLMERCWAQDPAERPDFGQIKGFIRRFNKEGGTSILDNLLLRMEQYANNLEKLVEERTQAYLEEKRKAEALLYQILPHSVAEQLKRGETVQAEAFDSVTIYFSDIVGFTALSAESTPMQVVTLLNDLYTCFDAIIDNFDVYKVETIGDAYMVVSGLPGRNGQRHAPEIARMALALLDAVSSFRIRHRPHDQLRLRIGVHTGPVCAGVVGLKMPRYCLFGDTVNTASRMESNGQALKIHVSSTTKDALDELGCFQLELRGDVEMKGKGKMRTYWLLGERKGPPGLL
Summary of the method: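 Luminescence from a genetically encoded cGMP luciferase biosensor in hNpr2-expressing HEK293 cells is read before and 20 min after adding 1 nM hNppC. Test compounds, in interplate 1:5 titrations, are added 30-50 min ahead of the agonist.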

[7] = target: T1, Tyrosine-protein phosphatase non-receptor type substrate 1 (Homo sapiens) + Leukocyte surface antigen CD47 (Homo sapiens) (UniProt P78324+Q08722); assay: CD47-SIRPalpha protein protein interaction - LANCE assay qHTS validation (AID 1347057; active = well fitted curve in the direction sought with a large enough effect in the signal ratio, with a control signal flat, not every such curve was filed as active; the % refers to the signal ratio); conditions: Recombinant CD47-His / biotin-SIRPalpha, TR-FRET ratio; series mostly up to 38.3 µM
T1 sequence (P78324 whole entry, looked up, the tested form may be a part): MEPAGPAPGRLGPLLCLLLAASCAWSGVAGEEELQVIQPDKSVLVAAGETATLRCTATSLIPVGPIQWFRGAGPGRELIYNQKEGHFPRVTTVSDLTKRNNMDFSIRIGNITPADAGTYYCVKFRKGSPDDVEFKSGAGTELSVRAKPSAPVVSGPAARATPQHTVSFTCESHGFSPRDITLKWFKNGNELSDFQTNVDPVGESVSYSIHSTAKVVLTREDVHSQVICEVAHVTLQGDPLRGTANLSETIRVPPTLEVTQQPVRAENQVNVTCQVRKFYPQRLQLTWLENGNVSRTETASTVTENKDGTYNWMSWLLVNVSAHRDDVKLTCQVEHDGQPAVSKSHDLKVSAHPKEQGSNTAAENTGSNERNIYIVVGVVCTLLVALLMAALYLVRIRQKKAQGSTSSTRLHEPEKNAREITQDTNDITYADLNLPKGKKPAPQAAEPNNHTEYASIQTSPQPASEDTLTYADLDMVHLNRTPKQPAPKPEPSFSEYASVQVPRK
T1 sequence (Q08722 whole entry, looked up, the tested form may be a part): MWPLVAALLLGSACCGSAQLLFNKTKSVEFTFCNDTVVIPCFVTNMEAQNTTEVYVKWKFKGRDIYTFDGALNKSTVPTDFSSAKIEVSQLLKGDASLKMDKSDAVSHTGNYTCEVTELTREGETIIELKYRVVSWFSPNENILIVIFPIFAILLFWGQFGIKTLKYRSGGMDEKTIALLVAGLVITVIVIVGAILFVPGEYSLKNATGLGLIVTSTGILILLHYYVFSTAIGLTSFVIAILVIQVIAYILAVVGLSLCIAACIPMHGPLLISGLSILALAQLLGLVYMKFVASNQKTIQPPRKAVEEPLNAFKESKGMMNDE
Summary of the method: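 Inhibition of soluble CD47/SIRPalpha ectodomain association by titrated compounds, measured as 665/615 nm time-resolved FRET ratio after sequential 30 min room-temperature incubations.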

[8] = target: T1, Tyrosine-protein phosphatase non-receptor type substrate 1 (Homo sapiens) + Leukocyte surface antigen CD47 (Homo sapiens); assay: CD47-SIRPalpha protein protein interaction - HTRF assay qHTS validation (AID 1347058; active = well fitted curve in the direction sought with a large enough effect in the signal ratio, not every such curve was filed as active; the % refers to the signal ratio); conditions: TR-FRET HTRF CD47-His / biotin-SIRPalpha binding, ratio 665/615; series mostly up to 38.3 µM
Summary of the method: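 Soluble extracellular domains (6His-CD47, Avi-tag-biotinylated SIRPalpha) in PBS pH 7.4 with 0.05% IGEPAL CA-630. Compounds were preincubated 30 min at RT with CD47 and anti-His-Eu, then SIRPalpha and SAV-XL665 were added. TR-FRET 665/615 ratio.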

[9] = target: T1, Tyrosine-protein phosphatase non-receptor type substrate 1 (Homo sapiens) + Leukocyte surface antigen CD47 (Homo sapiens); assay: CD47-SIRPalpha protein protein interaction - Alpha assay qHTS validation (AID 1347059); conditions: AlphaScreen CD47-His/biotin-SIRPalpha binding, LOPAC; series mostly up to 38.3 µM;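 note: bead proximity luminescence from CD47 binding SIRPalpha after compound preincubation with SIRPalpha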
Summary of the method: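 SIRPalpha-biotin 25 nM + cpd, 30 min RT, dark; add CD47-His 12.5 nM, 30 min; add Ni-NTA/SAV beads 10 ug/mL, 30 min; AlphaScreen. Buffer PBS pH 7.4 + 0.05% IGEPAL CA-630. Non-biotinylated SIRPalpha as control inhibitor.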

[10] = target: Parathyroid hormone/parathyroid hormone-related peptide receptor (Homo sapiens) (UniProt Q03431); assay: qHTS for PTHR1 Agonists: Optimization Screen against the NCGC LOPAC library (AID 1347079); conditions: HEK293 GP2 PTHR1 GloSensor cAMP luminescence, 1 h; series mostly up to 57.1 µM;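 note: GloSensor cAMP luminescence in HEK-293 GP2 cells expressing human PTHR1 with IBMX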
Chain of Parathyroid hormone/parathyroid hormone-related peptide receptor (Homo sapiens) (Q03431 whole entry, looked up): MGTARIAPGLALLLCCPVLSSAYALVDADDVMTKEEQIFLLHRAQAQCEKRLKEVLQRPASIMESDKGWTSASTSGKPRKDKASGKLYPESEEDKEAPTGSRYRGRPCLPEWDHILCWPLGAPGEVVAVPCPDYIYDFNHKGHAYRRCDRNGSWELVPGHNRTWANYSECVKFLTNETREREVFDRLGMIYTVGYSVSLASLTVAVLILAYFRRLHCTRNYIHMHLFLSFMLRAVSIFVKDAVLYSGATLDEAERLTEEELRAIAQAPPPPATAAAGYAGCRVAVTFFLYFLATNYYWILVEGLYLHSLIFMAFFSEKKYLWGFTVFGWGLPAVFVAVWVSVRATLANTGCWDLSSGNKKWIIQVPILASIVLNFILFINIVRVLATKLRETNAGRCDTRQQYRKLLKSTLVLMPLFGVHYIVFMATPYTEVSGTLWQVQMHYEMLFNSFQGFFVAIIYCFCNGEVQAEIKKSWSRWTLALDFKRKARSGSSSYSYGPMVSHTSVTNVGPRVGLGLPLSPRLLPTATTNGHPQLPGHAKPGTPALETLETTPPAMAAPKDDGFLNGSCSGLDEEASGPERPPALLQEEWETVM
Summary of the method: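 Signal increase flags agonism. GP2 cells, derived from HEK-293, express human PTHR1 and a GloSensor cAMP construct.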

Measured: Potency

CCc1c2c(nc3ccc(OC(=O)N4CCC(N5CCCCC5)CC4)cc13)-c1cc3c(c(=O)n1C2)COC(=O)[C@]3(O)CC
active: [1] 332 nM | [2] 236 nM and 739 nM | [3] 13.3 µM and 1.48 µM | [4] 1.19 µM and 590 nM

C[C@@H]1C[C@H]2[C@@H]3CCC4=CC(=O)C=C[C@]4(C)[C@@]3(Cl)[C@@H](O)C[C@]2(C)[C@@]1(OC(=O)c1ccco1)C(=O)CCl
inactive: [1] | [2]
active: [3] 18.7 µM | [4] 9.35 µM

NC(=O)c1ccc2[nH]ccc2c1
inactive: all assays above

COc1cc2ncnc(Nc3cccc(Cl)c3)c2cc1OC
inactive: [5] | [6] | [1] | [7] | [9] | [2]

CCn1cc(C(=O)O)c(=O)c2cc(F)c(N3CCNCC3)cc21
inactive: [1] | [2] | [3] | [4]

Clc1ccccc1CN1CCc2sccc2C1
inactive: [1] | [2] | [3]

CC(C)(C)C(=O)OCOP(=O)(COCCn1cnc2c(N)ncnc21)OCOC(=O)C(C)(C)C
active: [2] 2.64 µM and 10.4 µM
inactive: [1]

CC(C)Cn1cnc2c(N)nc3ccccc3c21
inactive: [1] | [2] | [3]

COC(=O)Nc1nc2ccc(S(=O)c3ccccc3)cc2[nH]1 (stereo not drawn)
active: [2] 1.18 µM | [3] 841 nM and 14.8 µM | [4] 596 nM and 14.8 µM
inactive: [1]

COc1ccc(C(=O)CC(=O)c2ccc(C(C)(C)C)cc2)cc1
inactive: [1]

CC1=C(C(=O)O)N2C(=O)[C@@H](NC(=O)C(N)c3ccccc3)[C@H]2SC1 (stereo partly drawn)
not listed: [2] | [8]
inactive: all other assays above

N[C@@H](Cc1ccc(O)c(O)c1)C(=O)O
not listed: [5]
inactive: all other assays above

CCN(C)C(=O)Oc1cccc([C@H](C)N(C)C)c1
inactive: [1] | [2] | [3] | [4]

O=C(O)C1CCCN(CCC=C(c2ccccc2)c2ccccc2)C1 (stereo not drawn)
inactive: all assays above

CNS(=O)(=O)CCc1ccc2[nH]cc(C3CCN(C)CC3)c2c1
inactive: [1] | [7] | [8] | [9] | [2] | [3]

CS(=O)(=O)c1ccc([C@@H](O)[C@@H](CO)NC(=O)C(Cl)Cl)cc1
inactive: [1] | [2] | [3] | [4]

O=NN(CCCl)C(=O)NC1CCCCC1
inactive: [1] | [2] | [3] | [4]

Nc1nc(N)c2nc(CNc3ccc(C(=O)NC(CCC(=O)O)C(=O)O)cc3)cnc2n1 (stereo not drawn)
active: [4] 0.0833 µM
not listed: [1] | [2] | [8]
inactive: all other assays above

Cc1ccc(S(=O)(=O)N[C@@H](Cc2ccccc2)C(=O)CCl)cc1
active: [5] 12 µM | [6] 5.85 µM | [4] 9.35 µM
not listed: [3]
inactive: all other assays above

CC(=O)[C@H]1CC[C@H]2[C@@H]3CC=C4C[C@@H](O)CC[C@]4(C)[C@H]3CC[C@]12C
inactive: [1] | [2] | [3] | [4]

CC[C@H](NC(C)C)[C@H](O)c1ccc(O)c2[nH]c(=O)ccc12
inactive: [1] | [2] | [3] | [4]

Cc1noc(NS(=O)(=O)c2ccc(N)cc2)c1C
inactive: [1] | [2] | [3] | [4]

CC1CC2C3CCC4=CC(=O)C=C[C@]4(C)[C@@]3(F)[C@@H](O)C[C@]2(C)[C@@]1(O)C(=O)CO (stereo partly drawn)
inactive: all assays above

CCN(CC)CC#CCOC(=O)C(O)(c1ccccc1)C1CCCCC1 (stereo not drawn)
inactive: [5] | [6] | [1] | [10] | [2] | [3]

CCOC(=O)[C@H](CCc1ccccc1)N[C@H]1CS[C@H](c2cccs2)CN(CC(=O)O)C1=O
inactive: [1] | [2]

NC(=O)c1cccc(N)c1
inactive: all assays above

OCc1ccc(-c2nn(Cc3ccccc3)c3ccccc23)o1
not listed: [6]
inactive: all other assays above

Cc1cccc(Nc2ccncc2S(=O)(=O)NC(=O)NC(C)C)c1
inactive: [1] | [2] | [3] | [4]

CC(=O)[C@H]1CC[C@H]2[C@@H]3CCC4=CC(=O)CC[C@]4(C)[C@H]3CC[C@]12C
not listed: [3] | [4] | [5]
inactive: all other assays above

CCCCS(=N)(=O)CCC(N)C(=O)O (stereo not drawn)
inactive: all assays above

CCN1CCCC1CNC(=O)c1cc(S(N)(=O)=O)ccc1OC (stereo not drawn)
inactive: all assays above

CCN(CC)CCn1c(=O)c(Cc2ccc(OC)cc2)nc2ccccc21
not listed: [6] | [8]
inactive: all other assays above

Cc1nnc(NS(=O)(=O)c2ccc(N)cc2)s1
inactive: [1] | [2]

CCOCC(O)COc1ccc(NC(=O)CC[S+](C)C)cc1 (stereo not drawn)
inactive: [1] | [2] | [3] | [4]

COc1cc2nc(N3CCCN(C)CC3)nc(NC3CCN(Cc4ccccc4)CC3)c2cc1OC
active: [2] 20.8 µM | [3] 18.7 µM | [4] 14.8 µM
not listed: [1] | [6]
inactive: all other assays above

NS(=O)(=O)c1cc2c(cc1Cl)NC(C(Cl)Cl)NS2(=O)=O (stereo not drawn)
inactive: [1] | [2] | [3] | [4]

CC(C)NCC(O)c1ccc(NS(C)(=O)=O)cc1 (stereo not drawn)
not listed: [3]
inactive: all other assays above

COc1cc([C@@H]2c3cc4c(cc3[C@H](O)[C@H]3COC(=O)[C@H]23)OCO4)cc(OC)c1OC
inactive: [1]
active: [2] 167 nM and 5.2 nM | [3] 0.0335 µM | [4] 23.7 nM and 1 nM

C[C@@H]1CN(c2c(F)c(N)c3c(=O)c(C(=O)O)cn(C4CC4)c3c2F)C[C@H](C)N1
inactive: [1] | [2] | [3] | [4]

O=P(O)(O)C(O)(Cc1cccnc1)P(=O)(O)O
inactive: [1] | [2] | [3] | [4]

CNC1CCCN(c2c(F)cc3c(=O)c(C(=O)O)cn(C4CC4)c3c2OC)C1 (stereo not drawn)
inactive: [1] | [2] | [3] | [4]

NC(=O)c1cccnc1
inactive: [1] | [2] | [3] | [4]

COC(=O)Nc1nc2ccc(C(=O)c3ccccc3)cc2[nH]1
active: [2] 210 nM and 3.3 µM | [3] 106 nM and 1.18 µM | [4] 0.376 µM
inactive: [1]

CC(C)OC(=O)OCOP(=O)(CO[C@H](C)Cn1cnc2c(N)ncnc21)OCOC(=O)OC(C)C
inactive: [1] | [2] | [3] | [4]

Cc1ncc([N+](=O)[O-])n1CCO
inactive: [1] | [2] | [3] | [4]

CC[C@H](C)C(=O)O[C@H]1C[C@@H](C)C=C2C=C[C@H](C)[C@H](CC[C@@H]3C[C@@H](O)CC(=O)O3)[C@H]21
inactive: [1] | [2]
active: [3] 8.41 µM and 9.35 µM | [4] 9.44 µM and 13.2 µM

Nc1nc(N)nc(-c2cc(Cl)ccc2Cl)n1
inactive: [1] | [2] | [3] | [4]

CN(C)CCc1c[nH]c2ccc(CS(=O)(=O)N3CCCC3)cc12
inactive: [1] | [2] | [3] | [4]

COc1c(N2CCNC(C)C2)c(F)cc2c(=O)c(C(=O)O)cn(C3CC3)c12 (stereo not drawn)
inactive: [1] | [2] | [3] | [4]

Cc1oc(=O)oc1CN1CCN(c2cc3c(cc2F)c(=O)c(C(=O)O)c2n3C(C)S2)CC1 (stereo not drawn)
inactive: [1] | [2] | [3] | [4]

Cc1ccnc2c1NC(=O)c1cccnc1N2C1CC1
inactive: [1] | [2] | [3] | [4]

Nc1nc(F)nc2c1ncn2[C@@H]1O[C@H](CO)[C@@H](O)[C@@H]1O
inactive and 2.09 µM (active): [1]
active: [2] 18.7 µM and 2.62 µM | [3] 1.48 µM | [4] 0.935 µM

CN(C)CCc1c[nH]c2ccc(C[C@H]3COC(=O)N3)cc12
inactive: [1] | [2] | [3] | [4]

CNC(=O)c1cc(Oc2ccc(NC(=O)Nc3ccc(Cl)c(C(F)(F)F)c3)cc2)ccn1
inactive: [1] | [2]
active: [3] 11.8 µM | [4] 8.33 µM

NC(=O)N1c2ccccc2CC(=O)c2ccccc21
inactive: [1] | [2] | [3] | [4]

CC(C)C[C@H](NC(=O)[C@H](CCc1ccccc1)NC(=O)CN1CCOCC1)C(=O)N[C@@H](Cc1ccccc1)C(=O)N[C@@H](CC(C)C)C(=O)[C@@]1(C)CO1
active: [1] 118 nM | [2] 23.6 nM and 147 nM | [3] 53.1 nM and 93.5 nM | [4] 66.8 nM and 29.6 nM

— PubChem BioAssay (NCATS)
